Measured values from PubChem BioAssay.
Activity calls are given as the source filed them.

Experiments:
[1] = E. coli DRC41 culture turbidity changes, primary screen, E. coli filamentation inducer project, strain DRC41, OD650, 48 h (AID 1152);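 also: E. coli MC1000 strain DRC41 lacking acrAB efflux pump and sulA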; conditions: E. coli DRC41 (acrAB sulA), higher = more signal, called active from +8 up or from −8 down
[2] = small-molecule binders of probe aLefty1, primary screen, biochemical, small-molecule microarray, 635/667 nm fluorescence (AID 1153); conditions: higher = more signal;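 also: score merges spot fluorescence with signal-to-noise ratio from the scanned slide images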
[3] = PSAC antagonists in infected red cells, primary screen, cell-based, P. falciparum Indochina, OD700, 1 h (AID 1154); conditions: P. falciparum Indochina infected RBC osmotic lysis, higher = more signal, called active from +8 up or from −8 down
[4] = PSAC antagonists in infected red cells, primary screen, cell-based, P. falciparum Indochina, OD700, 2 h (AID 1155);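 also: lysis reports solute entry through the parasite surface anion channel PSAC; channel blockers reduce lysis of infected cells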; conditions: P. falciparum Indochina infected erythrocytes, osmotic lysis OD700; higher = more signal, called active from +8 up or from −8 down
[5] = osmotic lysis modulators in infected erythrocytes, primary screen, PSAC antagonist project, cell-based, P. falciparum Indochina, OD700, 3 h (AID 1156); conditions: higher = more signal, called active from +8 up or from −8 down
[6] = PSAC antagonists in infected red cells, primary screen, cell-based, P. falciparum Indochina, OD700, 18 h (AID 1157); conditions: P. falciparum Indochina infected erythrocytes, osmotic lysis OD700, 18 h; higher = more signal, called active from +8 up or from −8 down
[7] = modulators of S6 phosphorylation in cells, primary screen, cell-based, A549, cytoblot, luminescence, serum-stimulated (AID 1158); conditions: A549 phospho-S6 cytoblot, 5 h, higher = more signal;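 also: serum-stimulated A549 lung adenocarcinoma cells; signal is phosphorylated S6 detected by cytoblot immunostaining with HRP secondary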
[8] = biological target: NADPH oxidase 2 (Homo sapiens) (UniProt P04839); test: NOX2-dependent H2O2 signal modulators, primary screen, NOX inhibitor project, cell-based, HEK293-NOX2, PMA-stimulated, Amplex Red fluorescence (AID 1159); conditions: 45 min, higher = more signal, called active from +8 up or from −8 down; also: test concentration not given here
Sequence of NADPH oxidase 2 (Homo sapiens) (P04839 whole entry, looked up): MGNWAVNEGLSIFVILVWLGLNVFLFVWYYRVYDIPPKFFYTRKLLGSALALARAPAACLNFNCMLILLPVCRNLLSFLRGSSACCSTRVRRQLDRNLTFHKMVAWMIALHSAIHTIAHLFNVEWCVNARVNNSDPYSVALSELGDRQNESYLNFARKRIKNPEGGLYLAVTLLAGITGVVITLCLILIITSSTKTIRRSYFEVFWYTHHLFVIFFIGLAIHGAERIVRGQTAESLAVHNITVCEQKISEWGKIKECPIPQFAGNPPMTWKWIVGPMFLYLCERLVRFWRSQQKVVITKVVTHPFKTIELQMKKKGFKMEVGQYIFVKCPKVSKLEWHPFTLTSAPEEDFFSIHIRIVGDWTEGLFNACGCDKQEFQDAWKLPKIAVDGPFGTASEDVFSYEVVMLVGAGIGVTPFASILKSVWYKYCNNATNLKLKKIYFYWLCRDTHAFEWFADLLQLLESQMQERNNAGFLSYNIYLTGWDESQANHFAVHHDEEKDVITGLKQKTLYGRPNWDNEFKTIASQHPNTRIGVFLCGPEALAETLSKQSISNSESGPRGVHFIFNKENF

[9] = biological target: NADPH oxidase 4 (Homo sapiens) (UniProt Q9NPH5); test: NOX4-dependent H2O2 signal modulators, primary screen, NOX inhibitor project, cell-based, HEK293-NOX4, tetracycline-induced, Amplex Red fluorescence (AID 1160); conditions: 45 min, higher = more signal, called active from +8 up or from −8 down
Sequence of NADPH oxidase 4 (Homo sapiens) (Q9NPH5 whole entry, looked up): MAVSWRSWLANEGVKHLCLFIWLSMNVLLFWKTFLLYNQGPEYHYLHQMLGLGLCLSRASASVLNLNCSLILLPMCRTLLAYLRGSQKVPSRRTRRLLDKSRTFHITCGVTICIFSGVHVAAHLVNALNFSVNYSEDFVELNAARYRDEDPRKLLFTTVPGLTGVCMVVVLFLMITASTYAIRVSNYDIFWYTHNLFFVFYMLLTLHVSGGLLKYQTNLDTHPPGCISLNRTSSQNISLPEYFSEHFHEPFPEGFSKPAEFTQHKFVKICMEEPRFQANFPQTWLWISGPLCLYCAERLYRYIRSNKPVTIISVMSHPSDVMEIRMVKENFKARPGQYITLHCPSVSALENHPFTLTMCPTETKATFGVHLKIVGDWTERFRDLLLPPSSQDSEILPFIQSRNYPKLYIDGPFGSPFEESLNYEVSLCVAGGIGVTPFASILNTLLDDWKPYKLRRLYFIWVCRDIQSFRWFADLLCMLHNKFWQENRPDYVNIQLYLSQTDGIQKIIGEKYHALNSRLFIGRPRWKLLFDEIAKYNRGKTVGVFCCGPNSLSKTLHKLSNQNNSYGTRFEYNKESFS

[10] = biological target: NADPH oxidase 5 (Homo sapiens) (UniProt Q96PH1); test: NOX5-dependent H2O2 signal modulators, primary screen, NOX inhibitor project, cell-based, HEK293-NOX5, Amplex Red fluorescence (AID 1161); conditions: HEK293-NOX5, ionomycin, 45 min, higher = more signal
Sequence of NADPH oxidase 5 (Homo sapiens) (Q96PH1 whole entry, looked up): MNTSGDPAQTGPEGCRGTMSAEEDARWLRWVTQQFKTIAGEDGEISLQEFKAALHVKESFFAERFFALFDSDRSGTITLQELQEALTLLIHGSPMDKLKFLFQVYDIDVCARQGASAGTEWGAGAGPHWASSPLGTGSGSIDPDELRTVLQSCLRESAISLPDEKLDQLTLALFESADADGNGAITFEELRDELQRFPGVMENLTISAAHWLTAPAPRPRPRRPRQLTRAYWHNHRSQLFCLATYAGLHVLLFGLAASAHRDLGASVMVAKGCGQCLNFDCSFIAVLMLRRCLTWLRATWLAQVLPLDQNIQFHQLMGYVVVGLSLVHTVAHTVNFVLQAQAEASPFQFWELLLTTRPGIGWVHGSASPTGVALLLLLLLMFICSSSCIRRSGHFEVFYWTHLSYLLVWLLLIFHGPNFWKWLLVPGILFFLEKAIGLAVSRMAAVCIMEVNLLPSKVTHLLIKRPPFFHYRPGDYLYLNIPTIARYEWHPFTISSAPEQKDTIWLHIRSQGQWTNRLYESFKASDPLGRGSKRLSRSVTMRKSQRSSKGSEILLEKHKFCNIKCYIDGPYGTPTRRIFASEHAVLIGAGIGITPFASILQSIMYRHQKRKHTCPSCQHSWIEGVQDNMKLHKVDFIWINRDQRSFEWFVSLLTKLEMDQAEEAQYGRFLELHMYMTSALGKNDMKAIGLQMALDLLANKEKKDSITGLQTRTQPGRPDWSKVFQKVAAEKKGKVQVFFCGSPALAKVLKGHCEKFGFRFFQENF

Structure (SMILES)	z-score [1]	composite z-score [2]	z-score [3]	z-score [4]	z-score [5]	z-score [6]	z-score [7]	z-score [8]	z-score [9]	z-score [10]
CC(C)=CCCC(C)=CCON=C1C[C@@H](O)[C@@H](O)[C@@H]2[C@@H]3C(=O)N(C(C)(C)C)C(=O)[C@@H]3CC[C@H]12	0.367 (inactive)	-0.0603	-0.22 (inactive)	0.28 (inactive)	-0.921 (inactive)	-0.138 (inactive)	-0.443	0.799 (inactive)	0.427 (inactive)	0.0706
CO[C@H]1COC(=O)[C@@H]2CCCN2C(=O)CC=C[C@@H](C)[C@H](OC)COC(=O)[C@@H](OCc2ccccc2)C=C[C@@H]1C	-0.33 (inactive)	-0.147	0.946 (inactive)	-0.82 (inactive)	-0.0897 (inactive)	-1.41 (inactive)	0.917	0.291 (inactive)	0.275 (inactive)	0.245
CCc1cc2c(nc1CC)CCN(CCC(C)=NO[C@H](C)c1cn([C@@H]3COC[C@H]3O)nn1)C2	0.211 (inactive)	0.199	1.34 (inactive)	0.72 (inactive)	0.322 (inactive)	0.367 (inactive)	-0.656	-0.539 (inactive)	-0.138 (inactive)	0.779
Cc1ccc(S(=O)(=O)NC(CCc2ccccc2)CC(=O)C(C)(C)C)cc1 (stereo not given)	-0.286 (inactive)	-0.125	0.603 (inactive)	0.0974 (inactive)	-0.573 (inactive)	0.124 (inactive)	-0.566	-1.18 (inactive)	0.0624 (inactive)	-0.868
O=C1C2=CC[C@H]3C(=O)N(c4cccc(Oc5ccccc5)c4)C(=O)[C@H]3[C@H]2[C@H](O)[C@@H]2O[C@H]12	-0.462 (inactive)	-0.103	-0.0001 (inactive)	-0.295 (inactive)	-0.081 (inactive)	0.157 (inactive)	-0.194	0.042 (inactive)	0.605 (inactive)	0.4
COC(=O)C=CCCc1coc(C=CCNC(=O)OC)n1	-0.747 (inactive)	0.632	1.78 (inactive)	0.713 (inactive)	1.13 (inactive)	0.247 (inactive)	0.41	0.575 (inactive)	0.532 (inactive)	0.21
CCCCC#C[C@@H]1C=C[C@H](Oc2cc(OC)c(OC)c(OC)c2)[C@@H](COC(=O)OCC)O1	0.525 (inactive)	-0.147	8.03 (active)	0.673 (inactive)	-0.172 (inactive)	0.0018 (inactive)	-0.153	-1.82 (inactive)	0.215 (inactive)	-2.66
C[C@@H]1NC(=O)[C@@H](C)COC(=O)[C@H](C)NC(=O)[C@@H](C)COC1=O	-2.21 (inactive)	-0.248	0.116 (inactive)	-0.334 (inactive)	-0.172 (inactive)	-1.15 (inactive)	0.35	-0.0632 (inactive)	-1.11 (inactive)	0.136
CCOC(=O)[C@H](CC(C)C)NC(=O)CCC1CC(OC(=O)NCCc2ccc(F)cc2)CC2(CCCC(COC(=O)NCC(c3ccccc3)c3ccccc3)O2)O1 (stereo not given in full)	-1.18 (inactive)	-0.147	4 (inactive)	-0.523 (inactive)	0.784 (inactive)	-0.316 (inactive)	0.0441	1.47 (inactive)	1.88 (inactive)	1.52
CO[C@H]1COC(=O)[C@@H](C)COC(=O)[C@H](C)NC(=O)CC=C[C@H]1C	-0.0819 (inactive)	-0.0186	-0.0875 (inactive)	0.725 (inactive)	0.76 (inactive)	0.403 (inactive)	-0.144	1.72 (inactive)	0.315 (inactive)	0.895
COC(=O)CC=C[C@@H](C)[C@@H](C=NO[C@H](C)c1cn([C@H](CO)Cc2ccccc2)nn1)OC	-0.36 (inactive)	-0.104	0.727 (inactive)	0.0995 (inactive)	-0.721 (inactive)	0.0239 (inactive)	-0.505	0.824 (inactive)	0.541 (inactive)	0.299
CC(CCN1CCCCc2nc(C)c(C)cc21)=NOC[C@@H](C)[C@H](OCc1ccccc1)C(C)C	-0.605 (inactive)	-0.502	-0.0226 (inactive)	-1.71 (inactive)	0.167 (inactive)	-1.99 (inactive)	1.08	-1.86 (inactive)	-0.629 (inactive)	-3.18
Cc1cc2c(nc1C)CCCN2CC(O)CN1CCCc2nc(C)c(C)cc21	-0.171 (inactive)	0.547	-0.274 (inactive)	0.185 (inactive)	0.249 (inactive)	-0.0697 (inactive)	-0.669	0.803 (inactive)	0.628 (inactive)	-0.575
Cc1ccc(S(=O)(=O)N[C@H]2COC(=O)CC=C[C@H](C)[C@@H](NS(=O)(=O)c3ccc(C)cc3)COC(=O)CC=C[C@@H]2C)cc1	0.373 (inactive)	-0.147	0.334 (inactive)	0.283 (inactive)	0.654 (inactive)	0.441 (inactive)	-1.01	0.152 (inactive)	-1.92 (inactive)	-1.01
COC(=O)CC=C[C@@H](C)[C@@H](C=NO[C@@H](C)c1cn([C@H](CO)Cc2ccccc2)nn1)OC	-0.64 (inactive)	-0.275	-0.762 (inactive)	-1.66 (inactive)	-0.726 (inactive)	-1.8 (inactive)	1.32	-0.374 (inactive)	0.173 (inactive)	0.874
CCOC(=O)[C@H](CC(C)C)NC(=O)CCC1CC(OC(=O)NCc2ccc3c(c2)OCO3)CC2(CCCC(COC(=O)NCc3cccc(C(F)(F)F)c3)O2)O1 (stereo not given in full)	-0.457 (inactive)	0.125	1.73 (inactive)	0.182 (inactive)	0.286 (inactive)	0.297 (inactive)	0.427	1.46 (inactive)	0.179 (inactive)	1.2
C[C@@H](c1ccccc1)N1C(=O)[C@H]2[C@H]3[C@H](O)[C@H](O)CC(=NO[C@@H]4O[C@H](CO)[C@@H](O)[C@H](O)[C@H]4O)[C@@H]3CC[C@H]2C1=O	0.387 (inactive)	-0.0272	-0.091 (inactive)	-0.076 (inactive)	-0.698 (inactive)	-0.137 (inactive)	-0.689	-0.119 (inactive)	0.552 (inactive)	0.0309
CSCC[C@@H]1NC(=O)CC=C[C@@H](C)COC(=O)[C@@H](C)COC1=O	-0.136 (inactive)	-0.283	-0.434 (inactive)	0.28 (inactive)	0.742 (inactive)	0.0841 (inactive)	-0.0649	-1.13 (inactive)	0.279 (inactive)	0.238
CO[C@@H]1COC(=O)[C@@H](C)NC(=O)CC=C[C@@H](C)[C@H](NS(=O)(=O)c2ccc(C)cc2)COC(=O)[C@H](C)NC(=O)CC=C[C@H]1C	0.69 (inactive)	-0.145	0.079 (inactive)	-0.121 (inactive)	-0.361 (inactive)	-0.0378 (inactive)	-0.363	0.931 (inactive)	0.649 (inactive)	-0.165
C=CC[C@@H]1C=C[C@H](ON=C(C)CCC(=O)OC[C@H]2O[C@H](C#Cc3ccccc3)C=C[C@@H]2Oc2ccc(C)cc2)[C@@H](CO)O1	-1.44 (inactive)	0.0594	28 (active)	6.05 (inactive)	0.068 (inactive)	1.57 (inactive)	-0.383	-0.367 (inactive)	0.0773 (inactive)	-0.431
Cc1cc2c(nc1C)CCCCN2CC(C)ON=C1[C@H]2CCn3c(=O)n(-c4ccccc4)c(=O)n3[C@H]2[C@H](O)[C@@H]2O[C@H]12 (stereo not given in full)	1.03 (inactive)	-0.0536	0.683 (inactive)	0.0165 (inactive)	0.417 (inactive)	0.122 (inactive)	0.0162	-1.86 (inactive)	-0.0659 (inactive)	0.168
CC(C)(C)N1C(=O)[C@H]2[C@H]3[C@H](O)[C@H](O)CC(=NO[C@@H]4O[C@H](CO)[C@@H](O)[C@H](O)[C@H]4O)[C@H]3CC[C@H]2C1=O	-1.73 (inactive)	-0.193	5.45 (inactive)	1.46 (inactive)	1.01 (inactive)	1.24 (inactive)	-0.527	0.192 (inactive)	-0.912 (inactive)	-3.69
CCO[C@H](c1cc(OC)cc([N+](=O)[O-])c1OC)[C@H](C)C=CCC(=O)OC	0.722 (inactive)	-0.202	0.905 (inactive)	-0.222 (inactive)	-0.361 (inactive)	0.148 (inactive)	-0.168	-0.295 (inactive)	0.276 (inactive)	0.893
CCOC(=O)NN=C1C[C@@H](O)[C@@H](O)[C@@H]2[C@@H]3C(=O)N(c4ccc(F)cc4F)C(=O)[C@@H]3CC[C@@H]12	-0.588 (inactive)	0.197	1.73 (inactive)	0.719 (inactive)	0.171 (inactive)	0.0581 (inactive)	-0.561	0.992 (inactive)	0.605 (inactive)	-0.407
